Reference: PubChem BioAssay
The source made the active and inactive calls.

What was measured:
[1] = test system: Plasmodium falciparum Sir2 (PF13_0152, Sir2A); assay: pfSir2 binders on small-molecule microarrays, primary screen, biochemical, small-molecule microarray, 635 nm fluorescence (AID 1098); conditions: small-molecule microarray binding, fluorescence 635 nm; higher = more signal;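 note: score merges spot fluorescence intensity with its signal-to-noise ratio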
[2] = small-molecule microarray binders of probe aDKK1, primary screen, biochemical, biotinylated probe, 635/667 nm fluorescence (AID 1099); conditions: higher = more signal;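 note: score merges 667nm spot fluorescence with signal to noise across triplicate slides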
[3] = small-molecule microarray binders of probe aCHRDL2, primary screen, biochemical, biotinylated probe, 635/667 nm fluorescence (AID 1100); conditions: higher = more signal
[4] = splicing luciferase reporter signal modulators, primary screen, spliceosome inhibition project, cell-based, HEK293, splice +/- reporter (AID 1101); conditions: luminescence, 24 h, higher = more signal, called active from +8 up or from −8 down;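 note: HEK293 cells carrying a splicing-competent luciferase reporter gene; test concentration not given here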
[5] = target: Fibroblast growth factor 10 (Homo sapiens) (UniProt O15520); assay: FGF10 binders on small-molecule microarrays, primary screen, biochemical, small-molecule microarray, 635 nm fluorescence (AID 1102); conditions: FGF10 binding, fluorescence 635 nm, higher = more signal
Sequence of Fibroblast growth factor 10 (Homo sapiens) (O15520 whole entry, looked up): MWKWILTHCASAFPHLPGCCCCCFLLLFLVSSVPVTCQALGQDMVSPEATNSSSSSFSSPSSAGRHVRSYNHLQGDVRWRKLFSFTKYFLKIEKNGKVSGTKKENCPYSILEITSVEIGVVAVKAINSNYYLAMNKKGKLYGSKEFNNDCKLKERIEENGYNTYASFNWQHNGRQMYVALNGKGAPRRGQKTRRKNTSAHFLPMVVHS

[6] = test system: glycogen synthase kinase-3 (GSK3A per assay name; protocol says GSK3B); assay: GSK3 binders on small-molecule microarrays, primary screen, biochemical, small-molecule microarray, 635 nm fluorescence, GSK3A (AID 1103); conditions: small-molecule microarray binding, fluorescence 635 nm; higher = more signal; note: the record names both GSK3A and GSK3B
[7] = target: Epidermal growth factor receptor (Homo sapiens) (UniProt P00533); assay: EGFR binders on small-molecule microarrays, primary screen, biochemical, small-molecule microarray, 635 nm fluorescence (AID 1104); conditions: EGFR binding, higher = more signal;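 note: score merges 667 nm emission intensity with spot signal to noise over triplicate slides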
Sequence of Epidermal growth factor receptor (Homo sapiens) (P00533 whole entry, looked up): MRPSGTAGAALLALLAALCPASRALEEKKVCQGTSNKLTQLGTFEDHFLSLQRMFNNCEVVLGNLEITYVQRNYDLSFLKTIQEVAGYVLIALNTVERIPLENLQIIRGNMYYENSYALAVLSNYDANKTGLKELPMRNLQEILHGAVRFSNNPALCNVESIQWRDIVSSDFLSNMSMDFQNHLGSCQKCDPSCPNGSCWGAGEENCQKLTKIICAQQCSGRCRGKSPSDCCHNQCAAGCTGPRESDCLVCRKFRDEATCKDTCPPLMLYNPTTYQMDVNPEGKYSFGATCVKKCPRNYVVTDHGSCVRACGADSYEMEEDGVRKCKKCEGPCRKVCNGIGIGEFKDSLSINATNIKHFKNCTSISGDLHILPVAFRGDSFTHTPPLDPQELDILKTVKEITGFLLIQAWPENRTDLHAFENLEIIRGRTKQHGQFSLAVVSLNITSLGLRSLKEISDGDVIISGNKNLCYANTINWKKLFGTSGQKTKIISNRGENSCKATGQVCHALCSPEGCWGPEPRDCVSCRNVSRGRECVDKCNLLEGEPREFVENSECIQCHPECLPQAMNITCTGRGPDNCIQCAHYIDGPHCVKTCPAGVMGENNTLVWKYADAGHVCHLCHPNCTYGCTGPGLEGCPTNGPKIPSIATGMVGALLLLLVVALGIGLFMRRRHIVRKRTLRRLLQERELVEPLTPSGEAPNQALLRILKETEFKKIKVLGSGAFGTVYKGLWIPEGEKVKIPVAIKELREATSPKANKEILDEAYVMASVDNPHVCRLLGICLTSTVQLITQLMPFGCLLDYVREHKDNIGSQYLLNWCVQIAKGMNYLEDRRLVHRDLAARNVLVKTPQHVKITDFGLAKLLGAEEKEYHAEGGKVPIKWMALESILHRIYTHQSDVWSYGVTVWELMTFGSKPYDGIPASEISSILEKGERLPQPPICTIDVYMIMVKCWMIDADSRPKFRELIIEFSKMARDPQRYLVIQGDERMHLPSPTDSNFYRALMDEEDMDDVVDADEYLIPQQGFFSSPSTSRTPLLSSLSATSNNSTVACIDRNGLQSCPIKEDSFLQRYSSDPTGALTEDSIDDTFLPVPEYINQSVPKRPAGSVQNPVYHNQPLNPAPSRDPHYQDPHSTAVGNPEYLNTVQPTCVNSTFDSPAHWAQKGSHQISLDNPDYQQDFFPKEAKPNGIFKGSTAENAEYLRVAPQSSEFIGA

[8] = target: Follistatin-related protein 3 (Homo sapiens) (UniProt O95633); assay: FSTL3 binders on small-molecule microarrays, primary screen, biochemical, small-molecule microarray, 635 nm fluorescence (AID 1105); conditions: FSTL3 binding, higher = more signal;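 note: score merges emission near 667 nm and signal to noise per printed spot across three slides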
Sequence of Follistatin-related protein 3 (Homo sapiens) (O95633 whole entry, looked up): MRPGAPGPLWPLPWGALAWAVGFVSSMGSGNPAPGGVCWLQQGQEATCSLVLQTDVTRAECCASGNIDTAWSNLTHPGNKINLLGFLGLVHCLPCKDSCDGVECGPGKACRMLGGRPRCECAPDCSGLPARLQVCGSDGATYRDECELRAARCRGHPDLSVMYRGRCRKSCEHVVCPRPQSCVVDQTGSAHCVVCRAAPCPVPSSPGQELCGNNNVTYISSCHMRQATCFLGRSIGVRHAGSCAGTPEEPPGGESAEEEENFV

[9] = target: Dickkopf-related protein 1 (Homo sapiens) (UniProt O94907); assay: DKK1 binders on small-molecule microarrays, primary screen, biochemical, small-molecule microarray, 635 nm fluorescence scan (AID 1106); conditions: DKK1 binding, higher = more signal;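 note: score merges emission near 667 nm with signal to noise over three replicate slides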
Sequence of Dickkopf-related protein 1 (Homo sapiens) (O94907 whole entry, looked up): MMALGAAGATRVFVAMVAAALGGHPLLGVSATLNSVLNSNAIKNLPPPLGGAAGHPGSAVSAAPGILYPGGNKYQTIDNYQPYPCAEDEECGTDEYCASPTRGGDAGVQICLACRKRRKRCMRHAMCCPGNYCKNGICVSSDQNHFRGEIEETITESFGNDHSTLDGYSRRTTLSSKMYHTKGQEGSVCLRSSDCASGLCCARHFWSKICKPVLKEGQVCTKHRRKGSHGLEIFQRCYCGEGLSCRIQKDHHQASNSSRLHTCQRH

[10] = test system: Inhibin beta A chain (activin A); assay: INHBA (activin A) binders on microarrays, primary screen, biochemical, small-molecule microarray, 635 nm fluorescence scan (AID 1107); conditions: small-molecule microarray binding, higher = more signal;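 note: mouse activin A protein probed at 4.33 µg/mL on printed slides; score merges bound-protein fluorescence near 667 nm with spot signal-to-noise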
[11] = test system: Human papillomavirus type 1a protein E7 (residues 44-93); assay: HPV1a E7 fragment binders on microarrays, primary screen, biochemical, small-molecule microarray, residues 44-93, 635 nm fluorescence (AID 1108); conditions: small-molecule microarray binding, fluorescence 635 nm; higher = more signal;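 note: E7 fragment applied at 1 µg/mL in TBST for 1 h at 4 C; score combines spot fluorescence with its signal to noise ratio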
[12] = modulators of HCV replicon luciferase signal, primary screen, HCV replication inhibitor project, Huh7 cells, luciferase reporter (AID 1109); conditions: 48 h, higher = more signal;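 note: huh7 hepatoma cells harbouring a luciferase neomycin HCV replicon reporter; luciferase luminescence as measure of HCV replicon replication; test concentration not given here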
[13] = target: Left-right determination factor 2 (Homo sapiens) (UniProt O00292); assay: LEFTY2 binders on small-molecule microarrays, primary screen, biochemical, small-molecule microarray, 635 nm fluorescence scan (AID 1110); conditions: LEFTY2 binding, higher = more signal
Sequence of Left-right determination factor 2 (Homo sapiens) (O00292 whole entry, looked up): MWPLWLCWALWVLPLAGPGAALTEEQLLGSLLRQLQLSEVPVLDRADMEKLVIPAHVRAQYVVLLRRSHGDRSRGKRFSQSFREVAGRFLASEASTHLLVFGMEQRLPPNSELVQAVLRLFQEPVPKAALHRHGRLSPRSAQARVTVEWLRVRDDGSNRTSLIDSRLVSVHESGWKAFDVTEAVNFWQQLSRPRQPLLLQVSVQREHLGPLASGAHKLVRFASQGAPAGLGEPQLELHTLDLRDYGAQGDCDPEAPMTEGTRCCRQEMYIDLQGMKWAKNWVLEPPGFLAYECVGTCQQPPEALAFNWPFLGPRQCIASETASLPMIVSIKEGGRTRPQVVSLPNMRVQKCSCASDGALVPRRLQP

[14] = target: Calmodulin-1 (Homo sapiens) (UniProt P0DP23); assay: CALM1 binders on microarrays, EGTA buffer, profiling panel, biochemical, small-molecule microarray, Cy5-labelled CALM1 (AID 1111); conditions: Cy5-CALM1 binding fluorescence, higher = more signal;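 note: labelled calmodulin applied in Tris saline Tween buffer holding calcium plus EGTA and DTT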
[15] = target: Calmodulin-1 (Homo sapiens) (UniProt P0DP23); assay: calcium-bound CALM1 binders on microarrays, profiling panel, artefact control for SMM control-protein annotation, biochemical, small-molecule microarray, Cy5-labelled CALM1, plus calcium (AID 1112); conditions: Cy5-CALM1 binding fluorescence, higher = more signal;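 note: score merges spot fluorescence with signal to noise from triplicate slides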
[16] = small-molecule microarray binders of probe aWnt5a, primary screen, biochemical, biotinylated probe, 635/667 nm fluorescence (AID 1113); conditions: higher = more signal;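 note: score merges 667 nm fluorescence intensity with signal-to-noise per printed feature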
[17] = small-molecule microarray binders of probe aShh, primary screen, biochemical, biotinylated probe, 635/667 nm fluorescence (AID 1114); conditions: higher = more signal;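 note: probe is biotin-labelled aShh protein from a stem cell growth factor screen; measures binding of labelled protein to compounds printed on the slide; score merges feature fluorescence at 667 nm with signal-to-noise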
[18] = small-molecule microarray binders of probe aNog, primary screen, biochemical, biotinylated probe, 635/667 nm fluorescence (AID 1115); conditions: higher = more signal;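 note: probe is biotinylated aNog protein used at 0.15 µg/mL for 1 h at 4 C; z-score combines 667 nm fluorescence of each spot with its signal to noise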
[19] = target: Torsin-1A-interacting protein 1 (Homo sapiens) (UniProt Q5JTV8); assay: LAP1 binders from COS7 cell lysate, primary screen, small-molecule microarray, 635/667 nm fluorescence (AID 1116); conditions: COS7-hLAP1 lysate binding, 635 nm fluorescence, higher = more signal
Sequence of Torsin-1A-interacting protein 1 (Homo sapiens) (Q5JTV8 whole entry, looked up): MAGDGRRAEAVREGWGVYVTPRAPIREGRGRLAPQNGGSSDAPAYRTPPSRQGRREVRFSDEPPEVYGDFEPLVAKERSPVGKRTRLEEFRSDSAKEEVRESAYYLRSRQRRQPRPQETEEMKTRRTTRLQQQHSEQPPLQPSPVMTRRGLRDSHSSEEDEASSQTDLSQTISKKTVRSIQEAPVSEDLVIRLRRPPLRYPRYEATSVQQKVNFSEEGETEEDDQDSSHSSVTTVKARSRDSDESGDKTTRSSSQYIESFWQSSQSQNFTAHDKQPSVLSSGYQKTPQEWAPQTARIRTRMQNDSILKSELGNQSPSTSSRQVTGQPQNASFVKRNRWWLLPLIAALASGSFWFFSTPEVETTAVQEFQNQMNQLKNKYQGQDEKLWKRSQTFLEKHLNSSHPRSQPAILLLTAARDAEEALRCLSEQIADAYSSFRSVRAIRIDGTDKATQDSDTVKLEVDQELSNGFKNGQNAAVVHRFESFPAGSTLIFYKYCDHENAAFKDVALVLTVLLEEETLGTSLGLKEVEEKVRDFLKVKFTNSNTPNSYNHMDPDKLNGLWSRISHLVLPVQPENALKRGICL

[20] = target: Alpha-bungarotoxin (Bungarus multicinctus) (UniProt P60615); assay: alpha-bungarotoxin binders on microarray, profiling panel, artefact control for SMM control protein annotation, biochemical, small-molecule microarray, Alexa647 label, 635/667 nm fluorescence (AID 1117); conditions: alpha-BTX-A647 binding fluorescence, higher = more signal
Sequence of Alpha-bungarotoxin (Bungarus multicinctus) (P60615 whole entry, looked up): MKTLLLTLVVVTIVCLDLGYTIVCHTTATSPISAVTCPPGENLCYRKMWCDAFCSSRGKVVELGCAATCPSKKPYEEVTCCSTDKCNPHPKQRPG

| SMILES | composite z-score [1] | composite z-score [2] | composite z-score [3] | z-score [4] | composite z-score [5] | composite z-score [6] | composite z-score [7] | composite z-score [8] | composite z-score [9] | composite z-score [10] | composite z-score [11] | z-score [12] | composite z-score [13] | composite z-score [14] | composite z-score [15] | composite z-score [16] | composite z-score [17] | composite z-score [18] | composite z-score [19] | composite z-score [20] |
| --- | --- | --- | --- | --- | --- | --- | --- | --- | --- | --- | --- | --- | --- | --- | --- | --- | --- | --- | --- | --- |
| Cc1ccc(C(C)CC(O)C2C=CC3C(=O)N(Cc4ccccc4)C(=O)C3N2n2cnnc2)o1 (stereo not given) | 0.755 | 1.85 | 1.03 | -0.665 (inactive) | 0.841 | 0.866 | 0.0138 | 0.668 | -0.484 | 1.09 | 1.22 | 0.236 | -0.304 | 0.455 | 0.0454 | 0.688 | 0.765 | 2.12 | 0.342 | 0.279 |
| COc1ccc([Si](C)(C)[C@@H]2[C@@H](CC(=O)N(CCO)Cc3ccccc3)O[C@]3(C(=O)N(C)c4c(Br)cc(C)cc43)[C@H]2C)cc1 | 0.717 | -0.298 | -0.237 | -1.92 (inactive) | 1.1 | -0.27 | 0.729 | 1.09 | 0.834 | 1.02 | 1.26 | -4.3 | 0.661 | -0.87 | -1.13 | 0.168 | -0.399 | -0.406 | 0.13 | 0.0978 |
| Cc1ccc(N2C(=O)c3ccccc3[C@](C)(C(=O)NC(C)C)[C@@H]2c2ccc(CO)cc2)nc1 | 0.118 | -0.0537 | 1.04 | 0.415 (inactive) | -1.22 | -0.738 | -1.21 | -2.01 | -1.63 | -2.54 | -1.24 | -0.406 | -3.6 | -1.12 | -0.862 | -0.219 | -0.49 | -0.441 | 0.177 | 0.24 |
| CCOC(=O)C1=CCC(c2cccc(Cl)c2)O1 (stereo not given) | 0.355 | 0.14 | -0.0411 | -1.29 (inactive) | 0.235 | 0.0617 | -0.62 | -0.275 | -0.504 | 0.154 | 0.377 | -1.74 | 0.005 | -0.314 | -0.571 | -0.0492 | 0.0796 | 0.59 | 0.291 | -0.383 |
| O=C(NCc1ccccc1)[C@]1(Cc2ccccc2)N=C(c2ccc(OCCCO)cc2)O[C@@H]1c1ccccc1 | -0.0602 | 0.857 | 0.75 | -0.0706 (inactive) | 0.154 | 0.789 | 0.178 | -0.11 | -0.565 | 0.672 | 1.4 | -2.58 | -0.126 | 2.01 | 1.1 | -0.13 | -0.305 | 0.044 | 0.652 | 0.351 |
| O=C(O)[C@@]1(Cc2ccccc2)COC(c2ccc(OCCCO)cc2)=N1 | 1.01 | 0.413 | 0.988 | 0.483 (inactive) | -0.38 | -0.835 | -0.645 | -1.14 | -0.91 | 0.53 | 0.0262 | 0.923 | -0.714 | -0.106 | 0.0951 | -0.217 | 0.214 | 0.0254 | 0.28 | -0.47 |
| Cc1ccc(S[C@]2(C(=O)NCc3ccccc3)CC(=O)N(C3Cc4ccccc4C3)[C@@H]2c2ccc(CO)cc2I)cc1 | 0.976 | 0.699 | 0.995 | -1.83 (inactive) | -0.699 | -0.488 | -0.807 | -0.645 | -1.13 | 0.889 | 0.241 | -1.63 | -1.53 | -0.733 | -0.0933 | -0.0896 | -0.364 | -0.0496 | -0.129 | 1.3 |
| CC(C)C[C@@H]1NC(=O)[C@@]23C(=O)N[C@@H](Cc4ccccc4)C2[C@H](C)[C@@]2(C)O[C@H]2C3/C=C/C/C=C\CNC(=O)[C@@H]2CCCN2C1=O (stereo not given in full) | 0.324 | -0.277 | -0.719 | -0.358 (inactive) | 0.0165 | -0.623 | 0.0731 | 0.361 | 0.534 | 1.42 | -0.282 | -0.972 | 0.283 | -0.749 | -0.721 | -0.124 | -0.138 | -0.219 | -0.22 | -0.442 |
| COc1ccc(CCNC(=O)[C@@H]2c3ccccc3C(=O)N(Cc3ccccc3C(F)(F)F)[C@H]2c2ccc(CO)cc2)cc1 | 1.46 | -0.0126 | 0.946 | 0.609 (inactive) | 0.176 | 0.013 | -1.01 | -0.348 | -0.814 | 0.288 | 1.47 | -1.2 | -1.27 | -0.22 | -0.181 | -0.0735 | -0.154 | -0.559 | 0.381 | -0.278 |
| CCN(CC)c1ccc(N2CC=CC34O[C@@H]5/C=C\CCCOC(=O)C5[C@H]3C(=O)N(CCCCCO)[C@@H]4C2=O)cc1 (stereo not given in full) | 0.643 | 0.123 | 0.397 | 0.643 (inactive) | -1.47 | -1.4 | -0.983 | -1.42 | -1.01 | -0.399 | -0.592 | -0.376 | -1.57 | -1.06 | -0.996 | -0.203 | -0.221 | -0.254 | 0.424 | -1.04 |
| O=C(CS)NCCCCCNC(=O)[C@@H]1C[C@@H]2C(=O)N3CCC[C@H]3C(=O)N2[C@@H]1c1ccc(O)cc1 | 0.847 | 0.233 | 0.61 | 0.466 (inactive) | 0.598 | 1.14 | 0.128 | 0.0144 | 0.219 | 0.0603 | 0.922 | 0.0311 | 0.0978 | 0.195 | 0.194 | -0.0758 | 0.499 | -0.152 | 0.375 | 0.542 |
